Experiments:
[1] = tested on: Human papillomavirus type 1a protein E7 (residues 44-93); experiment: small molecules binding HPV E7 44-93 – biochemical, small-molecule microarray, residues 44-93, 635 nm fluorescence, primary screen (AID 1108); settings: fluorescence 635 nm, higher = more signal;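 further: E7 fragment applied at 1 µg/mL in TBST for 1 h at 4 C; score combines spot fluorescence with its signal to noise ratio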
[2] = hepatitis C replication reporter changes, two-sided – Huh7 cells, luciferase reporter, HCV replication inhibitor project, primary screen (AID 1109); settings: Huh7 HCV replicon luciferase reporter, 48 h; higher = more signal;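 further: huh7 hepatoma cells harbouring a luciferase neomycin HCV replicon reporter; luciferase luminescence as measure of HCV replicon replication; test concentration not given here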
[3] = target: Left-right determination factor 2 (Homo sapiens) (UniProt O00292); experiment: small molecules binding LEFTY2 protein – biochemical, small-molecule microarray, 635 nm fluorescence scan, primary screen (AID 1110); settings: higher = more signal
[4] = target: Calmodulin-1 (Homo sapiens) (UniProt P0DP23); experiment: small molecules binding calmodulin-1 with EGTA – biochemical, small-molecule microarray, Cy5-labelled CALM1, profiling panel (AID 1111); settings: Cy5-CALM1 binding fluorescence, higher = more signal;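 further: labelled calmodulin applied in Tris saline Tween buffer holding calcium plus EGTA and DTT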
[5] = target: Calmodulin-1 (Homo sapiens) (UniProt P0DP23); experiment: small molecules binding Ca-loaded calmodulin-1 – biochemical, small-molecule microarray, Cy5-labelled CALM1, plus calcium, artefact control for SMM control-protein annotation, profiling panel (AID 1112); settings: Cy5-CALM1 binding fluorescence, higher = more signal;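 further: score merges spot fluorescence with signal to noise from triplicate slides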
[6] = probe aWnt5a binding to arrayed compounds – biochemical, biotinylated probe, 635/667 nm fluorescence, primary screen (AID 1113); settings: small-molecule microarray, higher = more signal;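 further: score merges 667 nm fluorescence intensity with signal-to-noise per printed feature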
[7] = probe aShh binding to arrayed compounds – biochemical, biotinylated probe, 635/667 nm fluorescence, primary screen (AID 1114); settings: small-molecule microarray, higher = more signal;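 further: probe is biotin-labelled aShh protein from a stem cell growth factor screen; measures binding of labelled protein to compounds printed on the slide; score merges feature fluorescence at 667 nm with signal-to-noise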
[8] = probe aNog binding to arrayed compounds – biochemical, biotinylated probe, 635/667 nm fluorescence, primary screen (AID 1115); settings: small-molecule microarray, higher = more signal;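 further: probe is biotinylated aNog protein used at 0.15 µg/mL for 1 h at 4 C; z-score combines 667 nm fluorescence of each spot with its signal to noise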
[9] = target: Torsin-1A-interacting protein 1 (Homo sapiens) (UniProt Q5JTV8); experiment: compound microarray binding of lysate hLAP1 – cell lysate, small-molecule microarray, COS7 lysate, 635/667 nm fluorescence, primary screen (AID 1116); settings: 635 nm fluorescence, higher = more signal
[10] = target: Alpha-bungarotoxin (Bungarus multicinctus) (UniProt P60615); experiment: compounds binding labelled alpha-BTX control protein – biochemical, small-molecule microarray, Alexa647 label, 635/667 nm fluorescence, artefact control for SMM control protein annotation, profiling panel (AID 1117); settings: alpha-BTX-A647 binding fluorescence, higher = more signal
Chain of Alpha-bungarotoxin (Bungarus multicinctus) (P60615 whole entry, looked up): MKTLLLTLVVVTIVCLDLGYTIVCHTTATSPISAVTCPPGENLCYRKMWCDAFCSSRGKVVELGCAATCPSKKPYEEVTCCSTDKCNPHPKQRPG

Chain of Left-right determination factor 2 (Homo sapiens) (O00292 whole entry, looked up): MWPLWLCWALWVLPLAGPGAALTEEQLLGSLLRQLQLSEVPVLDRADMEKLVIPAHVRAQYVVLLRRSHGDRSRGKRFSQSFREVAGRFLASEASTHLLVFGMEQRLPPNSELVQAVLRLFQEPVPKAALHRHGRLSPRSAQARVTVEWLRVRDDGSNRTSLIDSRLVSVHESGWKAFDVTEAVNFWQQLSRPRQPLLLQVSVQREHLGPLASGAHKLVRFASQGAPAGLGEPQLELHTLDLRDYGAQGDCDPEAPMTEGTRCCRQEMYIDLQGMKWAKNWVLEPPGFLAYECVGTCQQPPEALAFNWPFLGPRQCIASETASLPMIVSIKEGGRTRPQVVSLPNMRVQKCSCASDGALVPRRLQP
Chain of Torsin-1A-interacting protein 1 (Homo sapiens) (Q5JTV8 whole entry, looked up): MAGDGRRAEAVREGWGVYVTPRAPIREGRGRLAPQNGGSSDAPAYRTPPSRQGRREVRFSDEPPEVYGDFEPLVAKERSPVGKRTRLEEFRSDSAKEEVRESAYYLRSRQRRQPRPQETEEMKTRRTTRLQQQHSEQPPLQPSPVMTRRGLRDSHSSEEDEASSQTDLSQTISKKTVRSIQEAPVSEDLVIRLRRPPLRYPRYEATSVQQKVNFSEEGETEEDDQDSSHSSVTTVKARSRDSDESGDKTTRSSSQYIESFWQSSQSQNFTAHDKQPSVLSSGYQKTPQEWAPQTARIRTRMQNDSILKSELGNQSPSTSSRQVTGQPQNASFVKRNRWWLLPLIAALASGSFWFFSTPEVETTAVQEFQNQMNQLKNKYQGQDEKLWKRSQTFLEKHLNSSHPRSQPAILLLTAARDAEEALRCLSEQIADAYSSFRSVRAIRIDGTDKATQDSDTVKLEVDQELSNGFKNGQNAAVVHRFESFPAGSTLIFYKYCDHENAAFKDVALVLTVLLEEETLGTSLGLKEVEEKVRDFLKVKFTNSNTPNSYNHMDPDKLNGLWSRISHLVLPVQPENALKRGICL

| Compound | composite z-score [1] | z-score [2] | composite z-score [3] | composite z-score [4] | composite z-score [5] | composite z-score [6] | composite z-score [7] | composite z-score [8] | composite z-score [9] | composite z-score [10] |
| --- | --- | --- | --- | --- | --- | --- | --- | --- | --- | --- |
| CN(C)C(=O)[C@]1(CCC(=O)OC(C)(C)C)N=C(c2ccc(OCCCO)cc2)O[C@@H]1c1ccccc1N=[N+]=[N-] | 1.54 | 0.929 | -0.12 | 1.22 | 0.463 | 0.173 | 0.14 | 1.02 | 2.07 | 1.36 |
| CN1C(=O)C2C=CC(C(O)c3ccccn3)N(Nc3ccccc3)C2C1=O (stereo not given) | 0.409 | 0.0435 | 0.129 | -0.163 | -0.408 | -0.0647 | 0.318 | 0.266 | 0.353 | 0.476 |
| C=CCC(OC(C)=O)[C@@H]1[C@@H](N(Cc2cccc3ccccc23)C(=O)c2cccc3ccccc23)c2cc(OCCCO)ccc2N1C(=O)c1ccc2ccccc2n1 (stereo not given in full) | -0.316 | 1.21 | 0.146 | -0.301 | 0.117 | -0.208 | -0.138 | 0.151 | -0.117 | -0.198 |
| CN(C)CCCNC(=O)[C@@]1(Cc2ccccc2I)c2ccccc2C(=O)N(Cc2ccccc2C(F)(F)F)[C@H]1c1ccc(CO)cc1 | 0.973 | -3.4 | -1.2 | -0.327 | -0.149 | -0.176 | -0.138 | 0.612 | 0.283 | 0.376 |
| CN1C=C(C(=O)OCCS(C)(=O)=O)C(C(=O)OCCS(C)(=O)=O)=CC(CCCO)=CC1C1CC1 (stereo not given) | 0.117 | -0.552 | -0.0097 | 0.0991 | -0.0416 | -0.126 | 0.0434 | 0.257 | -0.116 | 0.198 |
| C=CC[C@@]1(C(=O)O)N=C(c2ccc(OCCCO)cc2)O[C@@H]1c1ccccc1N=[N+]=[N-] | 0.411 | 1.03 | 0.294 | 1.39 | 0.341 | -0.0236 | -0.181 | 1.24 | 1.02 | 1.77 |
| COc1ccc(C(O)C2C=CC3C(=O)N(c4ccccc4)C(=O)C3N2Nc2ccc([N+](=O)[O-])cc2)cc1OCc1ccccc1 (stereo not given) | 0.664 | 0.872 | 0.0921 | 0.804 | 0.584 | 1 | 0.504 | 2.27 | 0.979 | 1.27 |
| CC(C)N1C(=O)c2ccccc2[C@@H](C(=O)NCCCN(C)C)[C@@H]1c1ccc(CO)cc1 | -1 | 0.19 | -0.89 | 0.341 | 0.0647 | 0.026 | -0.367 | 0.707 | 0.64 | 0.684 |
| O=C/C=C/c1ccc(Cl)cc1 | -1.74 | -0.482 | 0.163 | -0.925 | -0.0367 | -0.0846 | -0.147 | -0.426 | -0.381 | 0.0933 |
| COCCOC(=O)N1C(=O)[C@@]2(c3cc(C#CCNC(N)=O)ccc31)[C@H](c1ccc(O)cc1)N1[C@H](c3ccccc3)[C@H](c3ccccc3)OC(=O)[C@H]1[C@@H]2C(=O)NC[C@H](O)c1ccccc1 | 0.83 | -0.703 | 0.952 | 0.288 | 0.0058 | 0.0026 | -0.119 | -0.287 | 1.1 | 0.834 |
| COC(=O)[C@@]1(Cc2ccc(F)cc2)[C@H]2c3cc(C(=O)N(C)C)n(CCc4ccccn4)c3C[C@H]2CN1C(=O)c1ccccc1 | 1.39 | -0.72 | 0.384 | -0.012 | -0.47 | 1.12 | -0.394 | 0.796 | 0.468 | 0.292 |
| Cc1ccccc1C(O)C1C=CC2C(=O)N(C)C(=O)C2N1Nc1ccccc1 (stereo not given) | 0.633 | -0.712 | 0.103 | 2.3 | 1.06 | 0.111 | -0.0289 | 1.07 | 1.91 | 1.08 |
| CC(C)C[C@@H]1NC(=O)[C@@H]2C[C@H](C(=O)NCCCCCC[N+](C)(C)C)[C@H](c3ccc(O)cc3)N2C1=O | 1.15 | 0.0338 | 0.424 | 0.669 | -1.15 | -0.208 | 0.246 | -0.158 | 0.912 | 2 |
| Cc1ccc(S[C@]2(C(=O)O)CC(=O)N(C3Cc4ccccc4C3)[C@@H]2c2ccc(CO)cc2I)cc1 | -0.104 | -0.517 | -0.67 | -0.212 | -0.196 | -0.117 | -0.156 | 0.22 | 0.365 | 0.835 |
| NCCCCCCNC(=O)[C@H]1C[C@H]2C(=O)NCC(=O)N2[C@H]1c1cccc(OCCO)c1 | 0.298 | -0.128 | 0.816 | -0.0421 | -0.369 | -0.0643 | 0.199 | 0.0234 | 0.963 | 1.37 |
| [N-]=[N+]=NCc1ccccc1C[C@]1(C(=O)NCCN2CCOCC2)N=C(c2ccc(OCCCO)cc2)O[C@H]1c1ccccc1N=[N+]=[N-] | 0.927 | -1.76 | 0.391 | 1.2 | 0.655 | 0.0903 | 0.21 | 1.73 | 1.51 | 0.919 |
| CC(C)CNC(=O)[C@@]1(c2ccc([N+](=O)[O-])cc2)CC(=O)N(CC23CC4CC(CC(C4)C2)C3)[C@@H]1c1ccc(CO)cc1 | 1.07 | -2.62 | -0.15 | -0.367 | 0.113 | 0.0215 | -0.0709 | 1.23 | 1.96 | 0.438 |
